Assay results: ChEMBL document CHEMBL3988442, “University of Dundee, Small-Polar-MMV Screening Library” (2021)
Out of some 67,000 compounds screened, about 300 (0.45%) showed an effect of 50% or more. The entries come from a sample that favours strong results as a whole.

The compounds below were run against Polyketide synthase Pks13 (Mycobacterium tuberculosis (strain ATCC 25618 / H37Rv)) (UniProt I6X8D2) (assay: Mycobacterium tuberculosis Polyketide synthase 13 Thioesterase (PKS13)). Conditions: 30 µM.
Assay type: functional
Set-up: scale not given: in the data most compounds retested in dose-response had high values

Chain of Polyketide synthase Pks13 (Mycobacterium tuberculosis (strain ATCC 25618 / H37Rv)) (I6X8D2 whole entry): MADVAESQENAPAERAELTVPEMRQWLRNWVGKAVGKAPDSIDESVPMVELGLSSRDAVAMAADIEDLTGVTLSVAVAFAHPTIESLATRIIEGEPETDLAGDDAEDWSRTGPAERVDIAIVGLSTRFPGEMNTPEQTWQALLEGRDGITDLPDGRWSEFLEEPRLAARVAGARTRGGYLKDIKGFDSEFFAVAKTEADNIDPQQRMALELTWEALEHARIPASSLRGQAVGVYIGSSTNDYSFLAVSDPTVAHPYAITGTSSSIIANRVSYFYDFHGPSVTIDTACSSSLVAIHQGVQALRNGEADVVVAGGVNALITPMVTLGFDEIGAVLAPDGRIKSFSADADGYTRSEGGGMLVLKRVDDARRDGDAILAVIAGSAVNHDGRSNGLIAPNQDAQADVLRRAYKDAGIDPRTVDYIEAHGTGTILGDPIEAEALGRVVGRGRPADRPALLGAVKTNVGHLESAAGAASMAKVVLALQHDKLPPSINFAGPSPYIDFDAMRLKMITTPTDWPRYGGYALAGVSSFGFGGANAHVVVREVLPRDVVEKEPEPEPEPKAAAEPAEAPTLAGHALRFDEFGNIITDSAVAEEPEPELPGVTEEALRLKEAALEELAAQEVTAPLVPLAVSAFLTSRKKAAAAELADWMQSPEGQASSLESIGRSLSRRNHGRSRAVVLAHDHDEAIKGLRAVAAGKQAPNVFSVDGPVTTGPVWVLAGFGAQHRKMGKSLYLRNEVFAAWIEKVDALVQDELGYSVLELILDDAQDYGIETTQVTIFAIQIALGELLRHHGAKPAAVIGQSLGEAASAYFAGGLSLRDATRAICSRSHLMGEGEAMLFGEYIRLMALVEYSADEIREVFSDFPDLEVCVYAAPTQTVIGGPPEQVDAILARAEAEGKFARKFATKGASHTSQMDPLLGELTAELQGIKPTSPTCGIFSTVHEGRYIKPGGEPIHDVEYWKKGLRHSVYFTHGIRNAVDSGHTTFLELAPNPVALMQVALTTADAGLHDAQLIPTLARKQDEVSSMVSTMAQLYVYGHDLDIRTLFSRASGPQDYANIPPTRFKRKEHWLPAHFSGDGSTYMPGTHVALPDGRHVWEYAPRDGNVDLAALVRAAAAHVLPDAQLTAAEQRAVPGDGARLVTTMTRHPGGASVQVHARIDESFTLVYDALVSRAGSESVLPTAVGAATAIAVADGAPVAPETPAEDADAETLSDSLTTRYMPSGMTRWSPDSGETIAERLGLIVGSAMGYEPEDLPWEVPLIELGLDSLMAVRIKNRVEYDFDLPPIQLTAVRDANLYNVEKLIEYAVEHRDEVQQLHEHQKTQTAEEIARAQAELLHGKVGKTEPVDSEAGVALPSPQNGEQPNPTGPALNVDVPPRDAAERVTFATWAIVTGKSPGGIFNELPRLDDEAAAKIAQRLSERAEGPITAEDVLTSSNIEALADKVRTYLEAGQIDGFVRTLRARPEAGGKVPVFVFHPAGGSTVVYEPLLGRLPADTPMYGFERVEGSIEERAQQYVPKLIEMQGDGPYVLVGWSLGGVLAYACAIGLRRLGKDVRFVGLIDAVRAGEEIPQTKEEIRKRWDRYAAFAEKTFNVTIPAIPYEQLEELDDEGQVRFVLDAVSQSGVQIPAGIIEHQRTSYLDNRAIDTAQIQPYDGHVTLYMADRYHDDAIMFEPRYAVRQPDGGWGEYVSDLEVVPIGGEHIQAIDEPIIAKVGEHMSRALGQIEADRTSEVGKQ

SMILES | Percent Effect [%]
Cc1noc([C@]23COC[C@H]2CN(C(=O)COC2CCCC2)C3)n1 | -5.31
Cc1cc(N2CCN(C(=O)[C@@H]3C[C@@H]4C=C[C@H]3C4)CC2)cc(C)n1 | -10.7
CN(C)c1ncnc2c1CCN(C(=O)c1cccnc1)CC2 | 61.9
c1cncc(COC[C@H]2CC[C@H]3[C@H](CCN3Cc3cccs3)O2)c1 | -37.9
Cc1nc(CN2C[C@@H]3CN(C(=O)c4ccco4)C[C@@H]3C2=O)cs1 | -4.47
CCCOc1ccc(Cl)cc1CNc1ncnc2oc(C)nc12 | 78.9
CCC[C@H]1CN(S(C)(=O)=O)C[C@@H]1NC(=O)COC(C)C | -31
CNC(=O)[C@H]1C[C@@H]2CN(S(=O)(=O)c3ccc(OC)cc3)C[C@@H]2N1C | -0.271
CCCOC(=O)N1CCc2cccc(S(=O)(=O)N3CCOCC3)c2C1 | -4.05
CSc1ccc2cc(CN(C)CCO)c(=O)[nH]c2c1 | 67
O[C@]12CCNC[C@H]1CN(c1nccc3ccccc13)CC2 | -2.31
Cc1cc(C)c2cc(CNC(C)C)c3nn(C)c(=O)n3c2c1 | 52.3
COCC(=O)NC[C@H]1CC[C@H](c2nnc(-c3cccnc3)o2)CC1 | 5.07
Cc1cc(NCc2cccc(C#N)c2)ccc1Br | 58.5
CN1CCCC1c1cccc(Cc2ccccc2F)n1 (stereo unspecified) | -56.2
Cc1ccc(CN2CCCC(c3nn(C)c4nccnc34)C2)s1 (stereo unspecified) | 115
CC(C)C(=O)N1CC[C@@H]2[C@H](CC1)N(Cc1cccnc1)CCS2(=O)=O | -7.83
Cn1cc(CN2C[C@@H](NC(=O)c3cscn3)[C@H]3OCCC[C@H]32)cn1 | -41.4
CN1CCCC[C@@H]2[C@H]1[C@@H](c1ccccc1)CCN2C(=O)c1cccnc1 | 9.14
CC(NC(=O)Nc1cccnc1N1CCCC1)c1ccncc1 (stereo unspecified) | 0.204
O=C(c1ccc(O)cc1)N1C[C@@H]2OCCN(c3ncccn3)[C@@H]2C1 | -11.4
CN(C)C(=O)[C@H]1C[C@@H]2CCN(C3CCOCC3)C[C@H]2O1 | -11.1
Cc1nnsc1CN1C[C@H]2CC[C@@H]1CN(Cc1ccccn1)C2 | 2.49

SMILES | Percent Effect [%]
O=C(c1cc(-c2ccco2)nc2c(Cl)cccc12)N1CCS(=O)(=O)CC1 | -5.09
COCCNC(=O)c1nc(-c2cn(C)cn2)n2ccccc12 | 21.3
CS(=O)(=O)N1CC[C@H]2OCC[C@@]2(C(=O)NCc2ccccn2)C1 | -5.05
CNS(=O)(=O)c1csc(C(=O)N(C)Cc2sccc2C)c1 | -17.6
CC(C)c1nc(CN(C)C2CCN(CCS(C)(=O)=O)C2)no1 (stereo unspecified) | -22.6
CC(C)c1cc(C(=O)N2CCN(CC3CC3)[C@@H]3CS(=O)(=O)C[C@@H]32)on1 | -6.23
CCN1CCC(N[C@@H]2CC[C@@H]2NC(=O)Cc2csc(C)n2)CC1 | 64.6
COc1ccc(C2(C(=O)N3CC[C@@]4(O)CCNC[C@H]4C3)CCCC2)cc1 | -3.94
Cc1noc(C)c1C(=O)N1C[C@H]2CC[C@@H]1CN(c1cnccn1)C2 | -13.5
Cn1nccc1CCC(=O)N1CCOC(c2cnccn2)C1 (stereo unspecified) | 4.28
CN(C)[C@@H]1CN(C(=O)Cc2cccs2)[C@@H]2CCCO[C@H]12 | -8.31
COC(=O)c1sc2cccc(F)c2c1CNC(=O)C1CCCO1 (stereo unspecified) | 1.86
CC1CN(C(=O)c2cc(=O)[nH]c3ccc(F)cc23)CCO1 (stereo unspecified) | 6.5
c1ccc2c(c1)CN(c1ncnc3c1CCNC3)CCO2 | -34
O=C(NCc1ccc2c(c1)OCCO2)N1CCC(CO)CC1 | 52.7
O=C(NCC1CC1)[C@H]1C[C@@H]2CCN(Cc3nccs3)C[C@@H]2O1 | -42.1
COC(=O)NCC(=O)NCC(C)(C)c1cccc(Br)c1 | -17.5
CCOC(=O)[C@@H]1[C@@H](c2ccccc2)CN2CCN(C(=O)C3CC3)C[C@H]12 | -34.9
Cc1nn(C)cc1C1=NS(=O)(=O)N(C)C(C(=O)Nc2ccc(Br)cc2)=C1 | 57.7
CC(O)CN1CCC(CNCc2cccc(C(N)=O)c2)CC1 (stereo unspecified) | 108
CS(=O)(=O)N1CCO[C@@H]2CN(Cc3ccncc3)C[C@@H]2C1 | -14.9
CS(=O)(=O)NC[C@H]1OC[C@@H]2CN(Cc3cccnc3)CC[C@@H]21 | 7.73
O=C(COCc1ccccc1Cl)N1CCN(c2ncccn2)CC1 | 0.958

SMILES | Percent Effect [%]
CCn1c(Cn2cncn2)nnc1C1CCN(C[C@H]2[C@@H]3CNC[C@@H]32)CC1 | -3.59
O=C(O)c1csc(S(=O)(=O)Nc2cccc(OC(F)F)c2)c1 | 24.7
Cc1ccc(-c2cc(C(=O)NCCCc3csc(N)n3)[nH]n2)s1 | 57.8
NCC1[C@H]2CN(Cc3cccc(Cl)c3)C[C@@H]12 (stereo partly specified) | -29.5
O=C(CSc1ccccn1)N1CCN(CCO)[C@@H]2CS(=O)(=O)C[C@@H]21 | 0.423
O=C([C@@H]1C[C@@H]2CCN(Cc3ccccn3)C[C@H]2O1)N1CCCO1 | -7.04
Cc1ccc(-c2cc(C(=O)NCCCc3csc(N)n3)[nH]n2)o1 | -10.8
CNC(=O)CN1CCO[C@H]2CN(C(=O)C3CC3)C[C@H]21 | -29
CN(C)C(=O)c1cn[nH]c1C1(C)CCN(c2ncccn2)CC1 | 72.9
CCN1CCC(CNCc2c[nH]nc2C(C)(C)C)C1 (stereo unspecified) | -27.2
COCC(=O)N1CCc2ccccc2C12CCNCC2 | -33
CC(C)C(=O)N1C[C@H]2CCCN[C@H]2C1 | -32.8
Cc1cc(CN2CC[C@H]3C(=O)N(c4ccsc4)CCO[C@H]3C2)no1 | -5.2
CC(C)N(CC(N)=O)C(=O)c1cnc(-c2ccc3c(c2)OCO3)s1 | 71.9
O=C(Nc1cc(CSCCO)ccn1)c1ccc(Cl)o1 | 62
CS(=O)(=O)N1CCO[C@@H]2CN(C(=O)C3CCOC3)CC[C@@H]2C1 (stereo partly specified) | -9.9
Cc1cc(-c2cnn(CCNC(=O)C3CC3)c2C2CC2)on1 | -12
COC(=O)CNC(=O)c1scnc1C | -29.3
CCOCCC(=O)N1C[C@H]2CC[C@@H]1CN(c1ncccn1)C2 | -26.3
CCC(C)Nc1ccc(-c2nc(-c3cccc(OC)c3OC)no2)cn1 (stereo unspecified) | 69.5
Cc1nnc(C[C@@H]2COC[C@H]3CN(C(=O)c4ccco4)C[C@@H]23)o1 | -27.6
Cc1ccc(C(=O)N2C[C@@H](OCC3CCOCC3)[C@H]3OCCC[C@H]32)o1 | -4.11
CS(=O)(=O)NCc1cc(-c2cc(F)cc(F)c2)nc(N2CCCC2)n1 | 22.1

SMILES | Percent Effect [%]
O=C1CC(NCc2cnc(-c3cccs3)nc2)CN1c1ccccc1 (stereo unspecified) | -18.1
O=C(c1cc2c([nH]c1=O)CCC2)N1CCCC1c1ccc(F)cc1 (stereo unspecified) | -4.09
CNC(=O)[C@H]1C[C@H]2OCC[C@H]2N(Cc2cccc3ccccc23)C1 | -14
Cc1noc(C)c1CN1C[C@@H]2COC[C@@H](C(=O)N3CCCCO3)[C@@H]2C1 | 6.29
O=C1CC[C@H]2CN(Cc3cccc(F)c3)CC[C@H]2N1CCc1c[nH]cn1 | -22.1
c1cnc(N2C[C@H]3CCN(Cc4ccncc4)C[C@H]3C2)nc1 | -10.9
CCCN1CCN(C(=O)c2ccnc(N)c2)[C@H]2CS(=O)(=O)C[C@H]21 | -5.18
Cc1cnc(N2CCC3(CCN(CC4CC4)C3=O)CC2)nc1 | 71.3
c1ccc(OCC2C[C@@H]3[C@@H](C2)OCCN3CC2CCOCC2)nc1 (stereo partly specified) | -0.0246
Cc1cnc(N2CCCC3(COCCN(c4nccs4)C3)C2)nc1 (stereo unspecified) | -20.9
COCC(=O)NC[C@H]1C[C@@H]2CCN1C[C@@H]2CN1CCc2ccccc2C1 | -21.5
Cc1noc([C@@]23CCO[C@@H]2CCN(C(=O)c2ccsc2)C3)n1 | -23.9
COCCN1C[C@H]2CCN(C(=O)c3cc(C)on3)CC[C@H]2S1(=O)=O | -423
O=C(O)[C@]12CCCN(Cc3cccnc3)[C@@H]1CCN(c1cnccn1)C2 | 10.4
COCCN1C[C@@H]2CN(c3ncc(F)cn3)C[C@@H]2C1=O | -5
CCS(=O)(=O)NC[C@]12COC[C@H]1CN(Cc1cc(C)on1)C2 | -29.9
Cc1ccc(S(=O)(=O)N2CC[C@H]3CO[C@H](CN(C)C)[C@H]3C2)cc1 | -8.17
Cc1cc(S(=O)(=O)Nc2cccc(OC(F)F)c2)sc1C(=O)O | 72.8
COc1ccccc1-c1nc(C(=O)N(C)C)n2ccncc12 | 11.7
CNC(=O)CN1CCO[C@H]2CN(CC3CCOC3)C[C@H]21 (stereo partly specified) | -18.9
Cc1ccc(N2CC[C@H]3O[C@@H](C(=O)N4CCCCO4)CC[C@H]32)nn1 | 14.6
COc1cccc(-c2cc(NCC(=O)O)nc3[nH]ccc23)n1 | 58.3
Cc1ccn2c(=O)cc(CSCC(=O)Nc3nnc(C(C)C)s3)nc2c1 | -42

SMILES | Percent Effect [%]
Cc1cc(-c2cnn(CCNC(=O)c3cnn(C)c3)c2C2CC2)on1 | -12.5
Cn1ncc(C(=O)OCC2CCN(c3ccccc3)C2)c1C(F)F (stereo unspecified) | 11.4
Cc1ccc(NC(=O)c2nc3c(s2)CCCN3C(=O)C2CC2)cn1 | 56.3
O=C([C@H]1CC[C@@H]2[C@@H](CCN2C2CCOCC2)O1)N1CCOCC1 | 5.19
Cc1ccc(C)c(OC2CCN(C(=O)CNc3ccccc3Cl)CC2)c1 | 73.1
Cc1cnn(CC2CCCN2Cc2cc(=O)n3cccc(C)c3n2)c1 (stereo unspecified) | -5.2
CN(CC(N)=O)C(=O)c1cc(Cl)c(Cl)n1C | -6.47
COCCNC(=O)[C@@H]1CN(c2ncccn2)C[C@H]2OCC[C@H]21 | -43.5
O=C(c1ccco1)N1C[C@H]2CCCN(CC3CCOCC3)[C@H]2C1 | 0.0598
O=C(C1CC1)N1CCN(C(=O)C2CC(=O)N(c3ccccc3Br)C2)CC1 (stereo unspecified) | -26.4
Cc1cccc2cc(CNCCCN3CCOCC3)c(=O)[nH]c12 | -21.5
Cc1cc(C2CCCCN2C(=O)c2ccsc2)nc2nccn12 (stereo unspecified) | 84.3
CC(=O)N1CCCC1c1ccc(Br)cn1 (stereo unspecified) | 61.5
O=C(c1ccco1)N1C[C@H]2CN(Cc3cccc(F)c3)C(=O)[C@H]2C1 | -4.13
CC1(NC(=O)Cc2csc(-c3ccccc3Cl)n2)CCS(=O)(=O)C1 (stereo unspecified) | -7.78
Nc1nc2c(c(=O)[nH]1)CCN(C(=O)c1cccc3nccnc13)C2 | 2.77
O=C(c1ccc(F)cc1)N1C[C@H]2CCC[C@@]2(COCc2ccccn2)C1 | -35.6
COCCNC(=O)C[C@@H]1COC[C@H]2CN(Cc3cccnc3)C[C@@H]12 | 7.6
CCC(Cn1ccc2[nH]c(=O)c(C#N)cc2c1=O)OC (stereo unspecified) | -9.98
